Rows were chosen to be rich in hits. Some 3% of all compounds tested hit in one or more screens of this group.
12-LOX inh = Primary qHTS assay for inhibitors of human arachidonate 12S-lipoxygenase (ALOX12): Round 2 | Polyunsaturated fatty acid lipoxygenase ALOX12 (Homo sapiens), P18054 | purified 12hLO, xylenol orange hydroperoxide absorbance | Potency, µM (titrated, usually from 108 µM), inactives show top-dose activity change, negative = inhibition, hits mostly inhibitors | 1.1% of 580,000 active
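Hydroperoxide product was detected by ferrous iron/xylenol orange as the 573 to 405 nm absorbance ratio. Arachidonic acid at 40 uM (final) was turned over for 30 min at room temperature by 150 nM human 12hLO, pH 7.0 Hepes buffer, after 15 min compound preincubation.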
PLK1 PBD block = qHTS for Inhibitors of PLK1-PDB (polo-like kinase 1 - polo-box domain): Primary Screen; Serine/threonine-protein kinase PLK1 (Homo sapiens), P53350; Plk1 PBD binding of FITC phosphopeptide, fluorescence polarization; Potency, µM, inactives show max response, negative = inhibition, hits mostly inhibitors; 2.8% of 360,000 active; AID 720504, 2013; further: series mostly up to about 57 µM; nearly all actives have a fitted effect of over 65% in size
GCN5L2 inh = qHTS Assay for Inhibitors of GCN5L2; Histone acetyltransferase KAT2A (Homo sapiens), Q92830; GCN5L2 HAT assay, ThioGlo1 CoA-SH fluorescence; Potency, µM (top dose mostly 58.9 µM), for inactives: at the top dose activity change, negative = inhibition, most hits filed as inhibitors; 0.21% of 390,000 active
Target sequence (Q92830 whole entry, looked up): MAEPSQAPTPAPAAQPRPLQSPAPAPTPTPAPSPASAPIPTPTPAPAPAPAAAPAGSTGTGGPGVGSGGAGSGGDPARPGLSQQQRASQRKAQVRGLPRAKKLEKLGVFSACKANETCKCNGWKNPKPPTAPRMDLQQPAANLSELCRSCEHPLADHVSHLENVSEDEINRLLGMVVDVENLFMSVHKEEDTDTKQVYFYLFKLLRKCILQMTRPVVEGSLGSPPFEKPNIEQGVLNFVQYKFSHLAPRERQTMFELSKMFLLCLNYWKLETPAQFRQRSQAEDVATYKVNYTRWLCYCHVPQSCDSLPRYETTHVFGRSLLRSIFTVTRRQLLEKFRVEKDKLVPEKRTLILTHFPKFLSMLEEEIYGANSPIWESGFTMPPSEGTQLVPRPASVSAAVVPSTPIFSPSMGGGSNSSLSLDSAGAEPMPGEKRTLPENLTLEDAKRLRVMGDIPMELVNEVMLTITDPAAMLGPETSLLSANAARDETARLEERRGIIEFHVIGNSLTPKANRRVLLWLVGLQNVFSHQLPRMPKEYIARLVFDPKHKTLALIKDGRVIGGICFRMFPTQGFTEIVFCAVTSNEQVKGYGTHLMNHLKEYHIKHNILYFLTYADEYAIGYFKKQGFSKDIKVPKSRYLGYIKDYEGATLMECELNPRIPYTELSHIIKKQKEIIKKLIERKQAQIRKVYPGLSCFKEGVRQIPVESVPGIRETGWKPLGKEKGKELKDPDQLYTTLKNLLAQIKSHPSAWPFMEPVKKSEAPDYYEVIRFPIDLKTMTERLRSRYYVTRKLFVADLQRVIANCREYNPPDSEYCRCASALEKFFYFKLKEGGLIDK
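GCN5L2 (20 nM) in 50mM HEPES pH 7.5, 0.1mM EDTA, 0.01% Tween-20 preincubated 15 min with compounds at room temperature. Reaction started with H3(1-25) 75uM, acetyl-CoA 70uM, ThioGlo1 50uM; CoA-thiol fluorescence (Ex340/Em540) read at 0 and 20 min.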
VDR inhibitor = Inhibitors of the vitamin D receptor (VDR): qHTS; Vitamin D3 receptor (Homo sapiens), P11473; VDR-SRC2-3 peptide fluorescence polarization, 2 h; Potency, µM, without a hit: max response, negative = inhibition, most hits filed as inhibitors; 0.93% of 400,000 active
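Fluorescence polarization assay measuring small-molecule disruption of VDR binding to the coregulator peptide SRC2-3. Compounds were pin-transferred (23 nl) into the reagent mix and incubated 2 h at room temperature before reading.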
Starred values were filed as active, the others as inactive; ? = inconclusive; nt = no result given; [ ] = dose if it differs, or a comment. The call rests on the fitted dose curve; in most records, active means well fitted curve in the direction sought with a large enough effect; inconclusive means small, poorly fitted or top-dose-only effect, or another doubt; inactive means no such curve, though single readings can be large; an effect the other way counts as inactive or inconclusive. On the % scale 0 is the no-effect control and ±100 the full control effect; potency means the concentration at half of the fitted maximal effect.

SMILES	12-LOX inh	PLK1 PBD block	GCN5L2 inh	VDR inhibitor
COc1cc(/C=C/c2cccc[n+]2C)ccc1OCC(=O)Nc1ccccc1C	?	-5%	-8%	11%
Fc1ccc(COc2ccccc2C(=S)N2CCCC2)cc1	?	4.2µM*	-21%	50µM*
Cc1ccc2c(C)c(CCC(=O)N3CCCCCCC3)c(=O)oc2c1	36%	nt	nt	nt
CSc1sccc1/C=C(/C#N)C(=O)c1ccco1	-2%	0.84µM*	-5%	?
Cc1cccc(CN2C(=O)CCSc3ccc(Cl)cc32)c1	3%	27µM*	-1%	-17%
CCCCCn1nc(C(=O)Nc2ccc(C(C)=O)cc2)c2ccccc2c1=O	-12%	nt	nt	nt
C=CC[C@H]1CC(Cc2ccccc2)=C[C@H](CC=C)N1	?	24µM*	-2%	?
Cc1ccc(C(c2nnnn2C2CCCCC2)N2CCN3CCCC3C2)cc1 (stereo unspecified)	1%	-9%	0.89µM*	-8%
CCCc1nnc2sc(-c3ccc4ccccc4n3)nn12	0%	nt	nt	nt
Cc1ccc(-n2ncc3c(NCCc4ccccc4)ncnc32)cc1	28µM*	nt	-1%	-11%
COc1ccccc1NC(=O)/C(C#N)=C/c1cc([N+](=O)[O-])ccc1N1CCCC1	-22%	11µM*	-1%	-15%
CN1C[C@@H](NC(=O)Nc2ccc(F)cc2F)C[C@H]1c1nc(-c2ccc(Cl)cc2)no1	-22%[176 µM]	nt	nt	nt
COCCN(CCOC)C(=O)c1cccc(C#N)c1	5%	nt	nt	nt
CCCCCCCCCCCCCCCC[N+](C)(C)CC	?	-3%	-2%	-5%
COc1cccc(Nc2nc(-c3ccc(CNC(C)=O)s3)cs2)c1	16µM*	nt	nt	nt
CC[n+]1c(/C=C/c2ccc(OC(C)=O)c(OC)c2)ccc2ccccc21	?	-10%	-20%	-30%
O=C(CCNC(=O)Cn1cnc2ccccc2c1=O)NCC1COc2ccccc2O1 (stereo unspecified)	-21%	3µM*	-2%	-16%
S=C(NCCc1ccc(Cl)cc1)NC1CCCC1	?	-4%	-2%	11%
COc1ccc(OC)c(C2=NS(=O)(=O)N(C)C(C(=O)Nc3ccc(C(C)=O)cc3)=C2)c1	-21%	30µM*	-12%	-19%
CCCCOP(=O)(OCCCC)C1(NS(=O)(=O)c2ccccc2)C=CC(=O)c2ccccc21 (stereo unspecified)	16µM*	-14%	-8%	-5%
CCCCOc1cccc(C(=O)NC(=S)Nc2cccc(NC(=O)c3ccccc3Cl)c2)c1	11µM*	0%	2%	-5%
CCOC(=O)C1CCN(Cc2ccccc2C(F)(F)F)CC1	?	1%	-6%	21%
CCCCS(=O)(=O)/C=C\C=C/S(=O)(=O)CCCC	nt	15µM*	-7%	35µM*
CNCc1ccc(-c2ccc(Br)cc2)o1	28µM*	nt	nt	nt
CCOc1cc(/C=C2\C(=O)N(c3cccc(C(F)(F)F)c3)C(=O)c3ccccc32)ccc1O	?	?	-26%	?
SMILES	12-LOX inh	PLK1 PBD block	GCN5L2 inh	VDR inhibitor
Cc1ccc(Nc2nc(-c3c[nH]c(C(=O)N4CCCC4)c3)cs2)cc1F	-82%	nt	nt	nt
NNc1ccc(F)cc1F	4.5µM*	nt	nt	nt
COc1cc(/C=C2\C(=N)N3N=C(S(C)(=O)=O)SC3=NC2=O)cc(OC)c1OCCOc1ccc(C)cc1	?	21µM*	-14%	?
O=C(C(=O)N1CCOCC1)c1c[nH]c2ccccc12	5%	-9%	39%	-3%
NC(=O)c1ccc(COC(=O)c2cc(Br)ccc2F)cc1	-4%	nt	nt	nt
C[S+](=O)([O-])N1Cc2ccccc2CC2(CCCN2CC2CCCC2)C1 (stereo unspecified)	0%[6.33 µM]	nt	nt	nt
CC(=O)NCCNc1ncnc2ccc(-c3cccc(NS(C)(=O)=O)c3)cc12	?	nt	?	45µM*
c1ccc2c(c1)SCc1c-2[nH]c2ccccc12	nt	nt	22µM*	10µM*
CCCCCCSc1ccc(-c2nc3cc(C)ccn3c2NC2CCCCC2)cc1	?	-1%	-4%	-11%
Cn1c(/C(C#N)=C/c2cccc(O)c2)nc2ccccc21	-9%	27µM*	0%	79µM*
CCn1nnnc1SCC(=O)Nc1cc(OC)cc(OC)c1	-1%	3.4µM*	0%	-21%
COCc1nnc(NC(=O)CSCc2ccccc2)s1	?	21µM*	-8%	-5%
Cn1c(=O)c(=O)n(C)c2cc(S(=O)(=O)CCC(=O)N3CCOCC3)ccc21	4%	27µM*	-1%	?
CCOC(=O)CSc1nc2c(sc(=S)n2-c2ccccc2)c(=O)n1-c1ccc(OC)cc1OC	-28%	4.7µM*	-3%	?
O=C(Cn1nc(-c2ccco2)ccc1=O)Nc1ccccc1	-19%	nt	nt	nt
O=C(/C=C/C=C/c1ccco1)c1ccc(N2CCOCC2)cc1	5µM*	nt	nt	nt
O=C(CCc1ccccc1)N1CCC2(CC1)NC(=O)N(c1ccccc1)N2	2.2µM*	nt	nt	nt
CN(CCOc1ccc(F)cc1)C(=O)c1ccc2ccccc2n1	4%	nt	nt	nt
O=C(NC(=S)NNC(=O)c1ccccc1O)c1ccc([N+](=O)[O-])cc1	-6%	-19%	5%	-5%
